Among the data in article PMC4081100, “A DNA-binding-site landscape and regulatory network analysis for NAC transcription factors in Arabidopsis thaliana” are binding signal values, retold here.

Holding throughout (assay): universal protein binding microarray (PBM); transcription factors of Arabidopsis thaliana; high values mean tight binding
For one test, the target named is T1, GST-ANAC092(1-176) (Arabidopsis thaliana, UniProt Q9FKA0 1-176).
T1 sequence: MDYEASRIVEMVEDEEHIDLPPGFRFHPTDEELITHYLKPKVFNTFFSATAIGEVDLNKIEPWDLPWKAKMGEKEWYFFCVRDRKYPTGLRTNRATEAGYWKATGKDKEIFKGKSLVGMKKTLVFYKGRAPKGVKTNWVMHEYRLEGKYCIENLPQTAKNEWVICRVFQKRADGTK
The following applies: protein: recombinant; tags: GST; chain copies: 2; dsDNA, one strand shown. An outline of the steps:
(§1)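 Protein amounts were determined by A280 or anti-GST western blot after glutathione–Sepharose 4B purification of GST-tagged proteins induced in cells, with zinc acetate included for zinc-finger proteins. Duplicate runs at 200 to 500 nM final were done on custom all-10-mer Agilent 4 × 180K arrays made double-stranded by primer extension. The normalised enrichment score (E-score) over gapped and ungapped 8-mers is the measure of binding.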

For the next test, the target named is GST-NTL6(1-168) (Arabidopsis thaliana, UniProt Q9SCK6 1-168). The following applies: protein: recombinant; tags: GST; chain copies: 2; dsDNA, one strand shown. The essentials:
as §1

The target in the next test is T2, GST-ANAC055(1-171) (Arabidopsis thaliana, UniProt Q9LDY8 1-171).
T2 sequence: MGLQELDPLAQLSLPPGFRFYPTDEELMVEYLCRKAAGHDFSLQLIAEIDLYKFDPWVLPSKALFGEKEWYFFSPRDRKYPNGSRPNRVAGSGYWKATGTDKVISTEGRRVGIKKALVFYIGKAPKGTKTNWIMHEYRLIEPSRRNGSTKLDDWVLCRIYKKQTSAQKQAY
The following applies: protein: recombinant; tags: GST; chain copies: 2; dsDNA, one strand shown. An outline of the steps:
as §1

In the next test the target is T3, GST-ATAF1 NAC domain (Arabidopsis thaliana, UniProt Q39013 7-158).
T3 sequence: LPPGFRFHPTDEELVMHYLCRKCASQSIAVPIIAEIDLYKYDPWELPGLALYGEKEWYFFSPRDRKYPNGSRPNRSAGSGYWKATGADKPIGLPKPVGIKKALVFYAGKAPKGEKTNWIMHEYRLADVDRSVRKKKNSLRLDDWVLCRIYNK
The following applies: protein: recombinant; tags: GST; chain copies: 2; dsDNA, one strand shown. An outline of the steps:
as §1

In test [1] the target is T4, GST-ANAC092(1-285) full length (Arabidopsis thaliana, UniProt Q9FKA0 1-285).
T4 sequence: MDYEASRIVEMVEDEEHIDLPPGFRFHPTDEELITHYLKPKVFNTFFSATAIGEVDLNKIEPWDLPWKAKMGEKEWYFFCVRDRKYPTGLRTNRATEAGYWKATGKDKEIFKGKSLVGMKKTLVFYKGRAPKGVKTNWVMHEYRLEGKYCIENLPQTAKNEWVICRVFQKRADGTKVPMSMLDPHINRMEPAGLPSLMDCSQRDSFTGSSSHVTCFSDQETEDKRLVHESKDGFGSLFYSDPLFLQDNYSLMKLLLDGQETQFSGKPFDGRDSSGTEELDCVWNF
The following applies: protein: recombinant; tags: GST; chain copies: 2; dsDNA, one strand shown. An outline of the steps: as §1

Another test deals with T5, GST-NST2(1-184) (Arabidopsis thaliana, UniProt Q9M274 1-184).
T5 sequence: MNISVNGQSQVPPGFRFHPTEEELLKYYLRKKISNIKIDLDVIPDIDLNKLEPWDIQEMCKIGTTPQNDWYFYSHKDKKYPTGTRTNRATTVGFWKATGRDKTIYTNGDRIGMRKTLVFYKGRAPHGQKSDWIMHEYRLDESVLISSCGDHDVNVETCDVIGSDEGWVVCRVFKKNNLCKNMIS
The following applies: protein: recombinant; tags: GST; chain copies: 2; dsDNA, one strand shown. An outline of the steps: as §1

Another test concerns the target T6, GST-NTL8 NAC domain (Arabidopsis thaliana, UniProt Q9XIN7 14-156).
T6 sequence: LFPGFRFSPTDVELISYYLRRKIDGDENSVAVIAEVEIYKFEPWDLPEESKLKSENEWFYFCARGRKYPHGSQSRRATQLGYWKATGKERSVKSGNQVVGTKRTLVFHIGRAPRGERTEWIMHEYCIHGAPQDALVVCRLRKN
The following applies: protein: recombinant; tags: GST; chain copies: 2; dsDNA, one strand shown. The essentials:
as §1

In a further test the target is T7, GST-SND1(1-203) (Arabidopsis thaliana, UniProt Q9LPI7 1-203).
T7 sequence: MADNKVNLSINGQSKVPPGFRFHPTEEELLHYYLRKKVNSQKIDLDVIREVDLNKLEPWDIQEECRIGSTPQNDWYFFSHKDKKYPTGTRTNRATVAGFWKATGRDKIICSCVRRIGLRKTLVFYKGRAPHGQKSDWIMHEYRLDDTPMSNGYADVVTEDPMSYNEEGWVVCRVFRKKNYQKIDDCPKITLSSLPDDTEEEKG
The following applies: protein: recombinant; tags: GST; chain copies: 2; dsDNA, one strand shown. An outline of the steps:
as §1

For the next test, the target named is T8, GST-VND3 NAC domain (Arabidopsis thaliana, UniProt Q9FH59 12-162).
T8 sequence: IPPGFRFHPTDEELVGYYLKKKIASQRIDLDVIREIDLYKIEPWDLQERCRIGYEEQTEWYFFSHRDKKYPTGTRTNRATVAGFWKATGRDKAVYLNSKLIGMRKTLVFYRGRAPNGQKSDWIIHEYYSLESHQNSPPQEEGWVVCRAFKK
The following applies: protein: recombinant; tags: GST; chain copies: 2; dsDNA, one strand shown. An outline of the steps:
as §1

The target of the next test is GST-WRKY1(266-371) (Arabidopsis thaliana, UniProt Q9SI37 266-371). The following applies: protein: recombinant; tags: GST; dsDNA, one strand shown. The essentials: as §1
GST-WRKY1(266-371), sequence (Q9SI37 266-371): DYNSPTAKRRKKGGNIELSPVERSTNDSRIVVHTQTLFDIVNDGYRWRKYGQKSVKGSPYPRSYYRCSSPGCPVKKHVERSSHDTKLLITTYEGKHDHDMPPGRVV
A further test deals with T9, GST-VND7 NAC domain (Arabidopsis thaliana, UniProt Q9C8W9 9-158).
T9 sequence: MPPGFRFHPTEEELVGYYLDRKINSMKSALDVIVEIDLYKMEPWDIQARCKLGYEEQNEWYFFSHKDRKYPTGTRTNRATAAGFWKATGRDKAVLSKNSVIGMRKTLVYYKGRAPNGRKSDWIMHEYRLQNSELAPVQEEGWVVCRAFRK
The following applies: protein: recombinant; tags: GST; chain copies: 2; dsDNA, one strand shown. The essentials:
as §1

The next test concerns the target T10, GST-NAP(1-166) (Arabidopsis thaliana, UniProt O49255 1-166).
T10 sequence: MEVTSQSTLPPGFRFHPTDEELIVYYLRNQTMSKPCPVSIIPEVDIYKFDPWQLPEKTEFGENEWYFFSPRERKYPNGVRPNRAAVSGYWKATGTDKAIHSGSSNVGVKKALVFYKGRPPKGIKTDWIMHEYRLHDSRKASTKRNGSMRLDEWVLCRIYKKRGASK
The following applies: protein: recombinant; tags: GST; chain copies: 2; dsDNA, one strand shown. The essentials:
as §1

In a further test the target is T11, GST-ANAC019 NAC domain (Arabidopsis thaliana, UniProt Q9C932 14-162).
T11 sequence: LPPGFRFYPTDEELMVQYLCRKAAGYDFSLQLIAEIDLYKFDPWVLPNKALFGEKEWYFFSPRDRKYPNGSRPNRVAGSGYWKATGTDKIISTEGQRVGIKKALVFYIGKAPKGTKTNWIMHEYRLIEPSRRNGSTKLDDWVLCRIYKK
The following applies: protein: recombinant; tags: GST; chain copies: 2; dsDNA, one strand shown. An outline of the steps:
as §1

GST-NTL6(1-168), sequence (Q9SCK6 1-168): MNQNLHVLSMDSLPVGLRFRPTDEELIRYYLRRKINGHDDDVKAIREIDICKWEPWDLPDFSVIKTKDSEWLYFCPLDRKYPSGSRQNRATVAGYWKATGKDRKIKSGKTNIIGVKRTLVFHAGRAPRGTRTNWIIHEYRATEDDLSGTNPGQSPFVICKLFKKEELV

Take TTAAGGAA: the binding signal with GST-ANAC092(1-176) is 0.11 E-score; with GST-NTL6(1-168) it was 0.48 E-score; with GST-ANAC055(1-171), 0.0521 E-score; in the test with GST-ATAF1 NAC domain, 0.0827 E-score; in [1] it was 0.131 E-score; with GST-NST2(1-184) it was 0.139 E-score. Further, the binding signal was determined as 0.293 E-score with GST-NTL8 NAC domain, 0.39 E-score with GST-SND1(1-203), 0.24 E-score in the test with GST-VND3 NAC domain and 0.0668 E-score with GST-WRKY1(266-371).
On to CCTTACCC, for which the binding signal in the test with GST-NTL6(1-168) worked out at 0.366 E-score; in [1], 0.0872 E-score; with GST-NTL8 NAC domain, 0.404 E-score; with GST-SND1(1-203) it was 0.167 E-score; in the test with GST-VND3 NAC domain, 0.0668 E-score; in the test with GST-VND7 NAC domain, 0.0637 E-score.
Regarding AAGGTCAA, the binding signal is 0.138 E-score with GST-ANAC092(1-176); 0.252 E-score with GST-NTL6(1-168); 0.106 E-score with GST-ANAC055(1-171); 0.146 E-score in the test with GST-ATAF1 NAC domain; 0.0845 E-score in test [1]; 0.0822 E-score with GST-NST2(1-184). For the same sequence, the binding signal with GST-NTL8 NAC domain was determined as 0.0854 E-score; with GST-SND1(1-203) it was 0.144 E-score; with GST-VND3 NAC domain, 0.101 E-score; with GST-WRKY1(266-371) it was 0.484 E-score.
As to AATTACGC, the binding signal was 0.17 E-score with GST-ANAC092(1-176); 0.155 E-score in the test with GST-ANAC055(1-171); 0.18 E-score in the test with GST-ATAF1 NAC domain; 0.243 E-score in test [1]; 0.144 E-score with GST-NAP(1-166); 0.199 E-score with GST-NST2(1-184). Also, the figures for the binding signal in the test with GST-SND1(1-203), in the test with GST-VND3 NAC domain and with GST-VND7 NAC domain were 0.428 E-score, 0.119 E-score and 0.13 E-score, respectively.
With CACGTTAG, the binding signal was 0.387 E-score with GST-ANAC092(1-176); 0.0916 E-score in the test with GST-ANAC055(1-171); 0.13 E-score in the test with GST-ATAF1 NAC domain; 0.412 E-score in test [1]; 0.0974 E-score with GST-NAP(1-166); 0.117 E-score with GST-NST2(1-184). For the same sequence, the binding signal worked out at 0.237 E-score with GST-SND1(1-203), 0.164 E-score in the test with GST-VND3 NAC domain and 0.0853 E-score in the test with GST-VND7 NAC domain.
GTTAAGGA: the binding signal with GST-ANAC092(1-176) turned out to be 0.116 E-score; in the test with GST-NTL6(1-168) it was 0.424 E-score; in the test with GST-ANAC019 NAC domain, 0.178 E-score; with GST-ANAC055(1-171) it was 0.165 E-score; in the test with GST-ATAF1 NAC domain, 0.11 E-score; in [1], 0.0916 E-score. The binding signal in the test with GST-NST2(1-184) was 0.16 E-score; with GST-NTL8 NAC domain, 0.273 E-score; with GST-SND1(1-203) it was 0.276 E-score; in the test with GST-VND3 NAC domain, 0.176 E-score; in the test with GST-WRKY1(266-371), 0.0559 E-score.
